Source: PubChem BioAssay
TRHR agonist = activates the human TRH receptor | TRHR cells, calcium flux fluo-8, FDSS agonist mode | activation, % at 2 µM | 360,000 tested, 0.18% active; further: 0% is about no effect
Target sequence (P34981 whole entry, looked up): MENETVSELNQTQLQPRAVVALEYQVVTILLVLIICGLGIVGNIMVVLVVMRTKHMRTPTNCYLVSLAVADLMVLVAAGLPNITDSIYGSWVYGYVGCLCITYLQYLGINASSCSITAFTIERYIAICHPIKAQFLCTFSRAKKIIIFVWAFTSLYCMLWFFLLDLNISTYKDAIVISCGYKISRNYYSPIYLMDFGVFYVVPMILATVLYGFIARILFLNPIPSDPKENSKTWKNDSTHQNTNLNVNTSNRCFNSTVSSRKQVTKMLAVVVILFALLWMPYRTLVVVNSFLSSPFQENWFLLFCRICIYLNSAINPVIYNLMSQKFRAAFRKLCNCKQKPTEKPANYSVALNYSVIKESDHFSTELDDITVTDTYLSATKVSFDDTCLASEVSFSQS
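TRHR-expressing cells, plated overnight in medium with 10% serum, were loaded with fluo-8 calcium dye at room temperature. After a 10 s baseline, library compound was pin-added and calcium release was recorded kinetically (ex 480/em 530) as agonist response.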
D1 agonist = activates the human D1 dopamine receptor; P21728; HEK293 T-REx D1 cells, calcium flux, agonist mode; activation, % at 2 µM; 360,000 tested, 1% active; AID 504660; further: 0% is about no effect
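Agonism was scored from calcium flux recorded over 180 s (1 read/s) after pintool compound addition, following a 10-cycle baseline. Cells were inducible force-coupled HEK293 TREx D1, plated overnight at 30 C and loaded with no-wash calcium dye.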
D1 antag = blocks dopamine activation of the human D1 receptor; P21728; 360,000 tested, 3.2% active; activity change, negative = inhibition, % at 10 µM; AID 504652; HEK293 TREx D1 cells, calcium flux, dopamine EC80; hits give low values; in the data active means activity change below about -30%; further: on the % scale 0 is the no-effect control and ±100 the full control effect
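Inducible Hek293 Trex D1 cells (tetracycline, overnight, 30 C). Calcium dye 30–90 min RT. Antagonist mode: EC80 dopamine added after 180 s compound read.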
D1 potentiator = human D1 dopamine receptor positive modulation | P21728 | HEK293 TREx D1 cells, calcium flux, dopamine EC20 potentiation | potentiation, % at 10 µM | 360,000 tested, 0.036% active | AID 504651; in the data active means potentiation above about 30%; further: 0% is about no effect
TRHR enhancer = allosteric enhancers of human TRH receptor; AID 493056; P34981; 360,000 tested, 0.66% active; enhancement, % at 2 µM; TRHR cells, fluo-8 calcium fluorescence, EC20 TRH enhancement; in the data active means enhancement above about 30%; further: 0% is about no effect
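Enhancer read-out: after compound pinning and an initial kinetic agonist-mode read, an EC20 of TRH (10 nM final) was injected and fluo-8 calcium signal (Ex 480/Em 530) followed at 1 s/cycle for 100 cycles in TRHR-expressing cells.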
An asterisk follows results filed as active; nt = no result shown; ! = not active in a repeat. This is a sample that favours compounds with a hit; in the whole collection about 4.7% have one here. Unless noted, no stated cut-off is given here; in the data, active means activation above about 30%; inactive means the rest.

SMILES | TRHR agonist | D1 agonist | D1 antag | D1 potentiator | TRHR enhancer
Cc1cc(C)c(Cn2c(=O)n(CCCCC(=O)NCc3ccccc3Cl)c(=O)c3ccccc32)c(C)c1 | 1 | -1 | -22 | 2 | -3
COC(=O)CSc1nc2sc3c(c2c(=O)n1-c1ccc(C)cc1)CC(C(C)C)OC3 (stereo unspecified) | 0 | 0 | -6 | -1 | -1
CCOC(=O)c1nnn2c1nc(N1CCCCC1)c1ccccc12 | 0 | -1 | -42* | 7 | -6
O=C(Nc1ccc(C(F)(F)F)cc1)C1CCN(c2cnccn2)CC1 | 0 | 5 | -56*! | -4 | -3
Cc1ccc(C(=O)NC(=S)Nc2ccc(S(=O)(=O)N3CCN(C)CC3)cc2)cc1 | 0 | 7 | -56* | -17 | -3
CCOC(=O)COc1ccc(S(=O)(=O)Nc2ccc3c(c2)OCO3)cc1 | -2 | 63* | 2 | -11 | -3
CCCCn1c(=O)[nH]c2nc3cc(NC(C)=O)ccc3nc2c1=O | 11 | 11 | -4 | -1 | -5
COC(=O)c1ccc(Oc2coc3cc(OCc4cnn(-c5ccccc5)c4)ccc3c2=O)cc1 | 0 | 4 | -38* | -3 | 0
COc1ccccc1/C=C/CN1CCN(c2ccccc2)CC1 | 0 | 2 | -54* | -8 | 0
CCc1cccc(NC(=O)CCn2c(=O)c3cccn3c3cccnc32)c1 | -1 | 1 | -4 | -3 | 7
CCOc1ccc(NC(=O)Cn2nc3c(cc2=O)CC(C)CC3)cc1 (stereo unspecified) | 0 | 0 | -8 | -1 | -1
O=C(CCCn1c(=O)[nH]c2cc(Cl)ccc2c1=O)NCCCN1CCCC1 | 0 | 2 | -15 | -3 | -1
CCCCCNC(=O)c1ccc2c(=O)n(CCc3ccccc3)c(=O)[nH]c2c1 | 0 | 1 | 8 | -1 | 4
COc1ccc(NC(=O)c2c(N)c(C(=O)c3ccc(OC)cc3)n3ccccc23)cc1 | 0 | 0 | -4 | -2 | 6
COc1ccccc1CNCCSc1nnnn1C | 1 | 0 | 7 | -1 | 2
CC(=O)c1c(C)oc2c(Cl)cc(NS(=O)(=O)c3ccc(Cl)cc3)cc12 | 0 | -1 | -13 | -5 | 8
Cc1ccc(S(=O)(=O)NC(=O)COc2cc(C)ccc2C(C)C)cc1 | -1 | 8 | -44* | 3 | -11
CCN1CCN(C(=O)c2cc(S(=O)(=O)Nc3ccc(S(C)(=O)=O)cc3)ccc2Cl)CC1 | 0 | 1 | -47* | -5 | -21
O=C(O)Cn1c(=O)n(Cc2ccccc2)c2ccccc21 | 0 | 4 | -10 | -6 | 0
COC(=O)c1ccccc1NC(=O)c1nc(S(=O)(=O)Cc2ccccc2F)ncc1Cl | 1 | 2 | -5 | -3 | 3
Cc1ccc(C)c(N2CCN(C(=O)c3ccc4c(=O)n(CCc5ccccc5)c(=O)[nH]c4c3)CC2)c1 | 0 | -1 | -30* | 4 | -1
Fc1ccc(NC(=S)N2CCCN(c3ccc(C(F)(F)F)cn3)CC2)c(F)c1 | 1 | 17 | -54* | -7 | 2
CC(=O)C(Sc1nc(-c2ccccc2Cl)nc2c1c(=O)n(C)c(=O)n2C)C(=O)N(C)C (stereo unspecified) | 0 | 0 | 4 | 6 | -7
COC(=O)COc1ccc(S(=O)(=O)Nc2ccc3c(c2)OCCO3)cc1Cl | 1 | 11 | -33* | -7 | 3
O=C(NCCO)C(=O)NCC(c1ccc2c(c1)OCO2)N1CCOCC1 (stereo unspecified) | 0 | 3 | 1 | -2 | -2
SMILES | TRHR agonist | D1 agonist | D1 antag | D1 potentiator | TRHR enhancer
NC(=O)NC(=O)C(c1ccccc1)N1CCN(S(=O)(=O)Cc2ccccc2)CC1 (stereo unspecified) | 0 | 7 | -31* | nt | -2
CCc1cccc(NC(=O)Cn2cc(C=O)c3ccccc32)c1 | 1 | 14 | -30* | -4 | -4
CCOc1ccc(-c2cc3c(=O)n(Cc4nc(-c5ccccc5OCC)oc4C)ccn3n2)cc1Cl | 1 | 2 | 6 | 1 | -6
Cc1ccccc1CN(C)C(=O)COC(=O)CSc1ccc([N+](=O)[O-])cc1 | 0 | 14 | -33* | -5 | 1
Cc1cccc(S(=O)(=O)C(C#N)c2nc3ccccc3nc2N2CCCC2)c1 (stereo unspecified) | 8 | 34* | -8 | -9 | -4
Cc1ccc(C)c(NC(=O)CSc2ccc(-c3cccs3)nn2)c1 | 0 | 1 | -81* | -7 | 22
CCOC(=O)c1ccc(Nc2c(-c3cccc(O)c3)nc3nc[nH]n23)cc1 | 0 | 5 | -13 | -3 | 8
COc1ccc(-c2noc(-c3ccc(NCCc4ccccc4)c([N+](=O)[O-])c3)n2)cc1OC | 0 | 9 | -1 | 1 | -1
Cc1ccc(/C=C/C2=NN(C)C(=O)CC2)cc1 | 0 | 0 | -27 | -3 | 30*
COc1cc(C2CC(=O)Nc3c2c(=O)n(C)c(=O)n3C)cc(OC)c1OC (stereo unspecified) | 0 | 0 | 4 | -3 | 4
O=C(N=c1ccn(-c2nc3ccccc3nc2NS(=O)(=O)c2ccc(Cl)cc2)cc1)c1ccccc1Cl | 13 | 89* | 2 | -2 | -11
O=C(Cn1c(C(=O)NCC2CCCO2)cc2sccc21)c1ccccc1 (stereo unspecified) | -1 | 1 | -50* | -5 | -4
O=C(CCn1nnnc1CN1CCOCC1)N1CCC(c2cccc(Cl)c2)C1 (stereo unspecified) | 0 | 1 | -80* | -11 | -3
COCC(=O)Nc1ccc(N2CCCC2)c(S(=O)(=O)Nc2ccccc2OC)c1 | 0 | -1 | -31* | 9 | -6
C=C1Cn2c(nnc2-c2ccc(Cl)cc2)S1 | -2 | 1 | -61* | -10 | -8
O=C(Cc1ccccc1)N1CCN(C(=O)c2ccco2)CC1 | 1 | -1 | 9 | -5 | 2
O=C(CS(=O)(=O)c1c[nH]c2ccccc12)N1CCCc2ccccc21 | 0 | -2 | -50* | -3 | 0
CC1=C(c2ccc(C(C)C)cc2)S(=O)(=O)NC1=NCc1ccccc1C | 0 | 3 | -10 | -1 | -4
CCCOC(=O)CSc1ncnc2sc3c(c12)CCC(C)C3 (stereo unspecified) | 0 | 5 | 8 | -1 | 3
Cc1cc(C)cc(NCc2cc3c(cc2[N+](=O)[O-])OCO3)c1 | 0 | 3 | -33* | -2 | -1
Cc1cc(C(F)F)n2ncc(C(=O)NCc3ccccc3F)c2n1 | 0 | 2 | -32* | -4 | -5
CCOC(=O)c1c(C)[nH]c(C)c1S(=O)(=O)N1CCC(C(=O)NCc2ccccc2Cl)CC1 | 0 | 7 | 9 | -3 | -5
CCc1ccccc1NC(=O)Cn1cc(C(=O)c2ccc(Cl)cc2)c(=O)c2ccc(C)nc21 | 1 | 2 | -5 | 1 | 5
O=C(CN1C(=O)COc2ccc(S(=O)(=O)NC3CCCC3)cc21)NCc1ccccc1Cl | 0 | 0 | 15 | -3 | -1
O=C(NCCS(=O)(=O)N1CCN(c2ccccc2F)CC1)c1ccc(F)c(F)c1 | 0 | 0 | -33* | -12 | -3
Cc1ccc(Cl)cc1-n1ncc2c(NCCC3=CCCCC3)ncnc21 | 3 | 1 | 3 | -1 | -2
Cc1ccc(C(=O)Nc2ccc3c(c2)N(C)C(=O)c2ccccc2S3)cc1F | 1 | 5 | -9 | -6 | 3
